In PubChem BioAssay AID463173 (ICCB-Longwood Screening Facility, Harvard Medical School, 2010):
Hit rate of the full screen: of about 52,000 compounds, about 4,300 (8.3%) were called active. Only a selection was taken, and actives are over-represented in it overall. Unmarked numbers belong to inactive results. Rule as the data show it: active = survival mostly below about 52% (no sharp cut-off); inactive = mostly above about 56%.

test system: DeltatarO mutant; assay: S. aureus survival, RN4220 and DeltatarO strains – OD600, teichoic acid synthesis inhibitors, primary screen (AID 463173); conditions: S. aureus RN4220 wild type/DeltatarO growth, OD600, 18 h, stronger effect = lower value, screened at 18.75 µg/mL (by protocol)

Row | Compound | survival
1 | COc1cc2[nH]c(=O)n(CCCCCC(=O)N3CCN(c4ccc(Cl)cc4)CC3)c(=O)c2cc1OC | 67%
2 | CC(C)Oc1ccc(CNC(=O)Cn2c(=O)oc3ccccc32)cc1 | 77%
3 | CCOC(=O)c1ccccc1NC(=O)c1ccc2c(Cl)c3c(nc2c1)CCC3 | 96%
4 | O=C(CSc1ncc2c(n1)-c1ccccc1N(Cc1ccc(Cl)cc1)S2(=O)=O)c1ccccc1 | 144%
5 | CCCCNC(=O)c1cnc2sc(N3CCCCCC3)nn2c1=O | 79%
6 | O=C1c2ccccc2-c2n[nH]c(=S)nc21 | 64%
7 | CCN(c1ccccc1)S(=O)(=O)c1ccc(Cl)cc1 | 92%
8 | COC(=O)c1ccccc1NC(=O)c1cc2cc(C)ccc2n1C | 99%
9 | Clc1ccc(NCCC2=CCCCC2)nn1 | 84%
10 | C=CCN=C1SCC(=O)N1S(=O)(=O)c1ccc(C)cc1 | 60% (active)
11 | O=C(Cc1ccc(F)cc1)NCCc1csc2nc(-c3ccc(Cl)cc3)nn12 | 95%
12 | Cc1c(NC(=O)c2ccc(Cl)cc2)cc(C(C)C)c(O)c1S(=O)(=O)c1ccc(Cl)cc1 | 75%
13 | CC1CCN(c2nc3nonc3nc2Nc2ccc(F)cc2)CC1 | 78%
14 | N#Cc1ccc(-c2cccs2)nc1SCC(=O)Nc1cccc(C(F)(F)F)c1 | 48%
15 | CCN(CC)C(=O)C1CCN(Cc2cccc(OC)c2OC)CC1 | 99%
16 | Cc1cc(C)cc(OC(C)C(=O)Nc2c(C(=O)c3ccccc3)oc3ccccc23)c1 (stereo not given) | 17% (active)
17 | CC(C)(C)OC(=O)N1CC=C2C(C#N)=C(N)C(C#N)(C#N)C(c3ccc4c(c3)OCO4)C2C1 (stereo not given) | 35% (active)
18 | COc1cc(OC)c(-c2cc(C(=O)NCc3ccc(F)cc3)c3c(-c4ccccc4)[nH]nc3n2)cc1OC | 98%
19 | O=C(Nc1nnc(S(=O)(=O)N2CCCCCC2)s1)c1ccccc1F | 47% (active)
20 | COc1ccccc1CNC(=O)c1ccc2c(c1)N(Cc1ccc(C)cc1)CCS2 | 83%
21 | COc1ccc(S(=O)(=O)n2nc(-c3ccco3)nc2NCc2ccc(OC)c(OC)c2)cc1 | 55%
22 | COc1ccc(OC)c(NC(=O)CCc2nc(-c3ccc(C)cc3)no2)c1 | 70%
23 | CN(Cc1ccco1)S(=O)(=O)c1nnc(NC(=O)c2ccccc2Cl)s1 | 76%
24 | O=C(NCc1ccccc1)C1CCN(c2ncnc3c2nc2n3CCCCC2)CC1 | 84%
25 | CCCCOC(=O)c1ccc(NC2=NS(=O)(=O)c3ccccc32)cc1 | 66%
26 | CCOc1ccc(S(=O)(=O)N2Cc3ccccc3CC2C(=O)Nc2ccc(NC(C)=O)cc2)cc1 (stereo not given) | 69%
27 | CCOC(=O)c1ccc(N2C(=O)c3n[nH]c(-c4ccco4)c3C2c2ccc(C)cc2)cc1 (stereo not given) | 69%
28 | CCc1ccccc1NC(=O)Cn1cc(C(=O)c2ccc(Cl)cc2)c(=O)c2ccc(C)nc21 | 78%

Row | Compound | survival
29 | C/C=C(\C)C(=O)OC1c2c(ccc3ccc(=O)oc23)OC(C)(C)C1OC(C)=O (stereo not given) | 60%
30 | Cc1ccccc1OCCn1cc(C(=O)C2CCCCC2)c2ccccc21 | 144%
31 | CC(C)Cc1nn2cc(-c3cccc(Br)c3)nc2s1 | 112%
32 | Cc1cc(C)cc(OCCSc2nc(-c3ccc(C(C)(C)C)cc3)nc3cc(=O)[nH]n23)c1 | 83%
33 | CC(=O)OC1COC(N2CCc3ccccc32)C(OC(C)=O)C1OC(C)=O (stereo not given) | 97%
34 | COc1ccc2oc(-c3ccc(C)c(NC(=O)c4ccc(-c5ccccc5[N+](=O)[O-])o4)c3)nc2c1 | 42% (active)
35 | Cc1ccccc1C(=O)Nc1nc(-c2ccc(Br)cc2)ns1 | 49%
36 | O=C1CS/C(=N\N2CCOCC2)N1Cc1ccccc1 | 84%
37 | O=C(Cn1c(=O)nc(-c2ccccc2)c2ccccc21)Nc1ccc(Cl)cc1F | 73%
38 | CCn1c2ccccc2c2cc(NC(=O)COc3cccc(C)c3)ccc21 | 27% (active)
39 | CCN(Cc1ccccc1)C(=O)CN1C(=O)COc2ccc(S(=O)(=O)NC3CCCC3)cc21 | 78%
40 | Clc1cc2c(cc1C=Nc1ccc(N3CCOCC3)cc1)OCO2 | 83%
41 | O=C(c1cnc2c(c1)COc1ccccc1-2)c1ccccc1O | 3% (active)
42 | CC(Sc1nnc(-c2ccccc2Br)o1)C(=O)Nc1cccc(Cl)c1 (stereo not given) | 34% (active)
43 | Cc1ccc(S(=O)(=O)c2c(Nc3ccc(C)c(C)c3)sc(C(=O)c3ccc4c(c3)OCO4)c2N)cc1 | 125%
44 | CCN(c1ccc(C)cc1)S(=O)(=O)c1nnc(NC(=O)C2CCCCC2)s1 | 109%
45 | Cc1ccc(NC(=O)c2ccc(Br)cc2)c(C(=O)c2ccccc2)c1 | -2% (active)
46 | CCOc1ccc(CCNC(=O)CCCn2c(=O)c3cccn3c3cccnc32)cc1OCC | 93%
47 | CSc1ncc(C(=O)NCc2ccccc2)c(-c2ccccc2)n1 | 37% (active)
48 | Cc1ccc(NC(=O)c2cc(S(=O)(=O)NCCc3ccc(Cl)cc3)ccc2F)cc1 | 80%
49 | O=C(c1cccs1)N(Cc1nc2sc3c(c2c(=O)[nH]1)CCCC3)C1CCCC1 | 45% (active)
50 | COc1ccc(C(=O)Nc2nnc(S(=O)(=O)N(CC(C)C)c3ccccc3)s2)cc1 | 51%
51 | COc1ccccc1/C=C/C(=O)N1CCC(C(N)=O)CC1 | 99%
52 | NC(=O)c1ccc2nc(N)sc2c1 | 102%
53 | Cc1cccc(NC(=O)Cn2c(=O)ccc3cc(S(=O)(=O)N4CCCC4)ccc32)c1C | 105%
54 | COc1ccc(CCNC(=O)C(=O)NCC(c2ccco2)S(=O)(=O)c2ccccc2)cc1OC (stereo not given) | 54%
55 | COc1cccc(/C=N/c2nc3ccccc3n2C)c1O | 122%
